Results reported in PubChem BioAssay (NCATS).
“And” between values parts separate entries of the source, which are not always exact repeats. Identical values can stand only once. Results filed as inconclusive are left out. More than one record can exist for a structure, and the calls need not agree. A number with no mark means an inactive call. The source made the active and inactive calls. Unless noted, calls follow the shape of the dose curve; as a rule, active = well fitted curve in the direction sought with a large enough effect; inconclusive = small, poorly fitted or top-dose-only effect, or another doubt; inactive = no such curve, though single readings can be large; an effect the other way counts as inactive or inconclusive.

What was measured:
[1] = target: Cellular tumor antigen p53 (Homo sapiens) (UniProt P04637); assay: Primary qHTS for small molecule compounds that upregulate eGFP-tagged delta133p53alpha (in N-terminal) cells. (AID 2060322); settings: NCI-H358 eGFP-delta133p53alpha fluorescence, 24 h; activation: stronger effect = higher value; also: nearly all actives have a fitted effect of over 75% in size; also: potency is read from the fitted curve at half-maximal effect;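 as to activation: series mostly up to about 56 µM; 0% = DMSO vehicle and 100% = reference activator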
Summary of the method: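 NCI-H358 cells pre-induced 24 h with 10 ng/ml doxycycline to express N-terminal eGFP-delta133p53alpha, then dosed 24 h at 37C without doxycycline; fixed, Hoechst-stained, GFP intensity by laser scanning cytometry, normalized to DMSO (0%) and 57.5 uM 5-azacytidine (100%).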

[2] = target: Aldehyde dehydrogenase, mitochondrial (Homo sapiens) (UniProt P05091); assay: qHTS for Inhibitors of the Aldehyde Dehydrogenase Family (ALDH2) Primary screen (AID 2061308);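 also: plate controls were vehicle for no effect and reference inhibitor for full effect; nearly all actives have a fitted effect of over 55% in size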
[3] = target: Retinaldehyde dehydrogenase 3 (Homo sapiens) (UniProt P47895); assay: qHTS for Inhibitors of the Aldehyde Dehydrogenase Family (ALDH1A3) Primary screen (AID 2061315);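 also: plate controls were DMSO vehicle for no effect and reference inhibitor for full effect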
[4] = BET inhibitor-based combinations targeting novel dependencies in MECOM-rearranged (r) AML: OCI-AML3 cell line (AID 2202232); settings: Potency: OCI-AML3 viability; also: nearly all actives have a fitted effect of over 35% in size; also: potency is read from the fitted curve at half-maximal effect
Summary of the method: (§1)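 A 48 hr incubation preceded viability reading by CellTiter-Glo, with 15 min room-temperature development. Dose series had 11 points; normalization used DMSO and empty wells; AUC was computed and mean-centered per line as Z-AUC.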

[5] = BET inhibitor-based combinations targeting novel dependencies in MECOM-rearranged (r) AML: MV-4-11 cell line (AID 2202233); also: potency is read from the fitted curve at half-maximal effect; nearly all actives have a fitted effect of over 45% in size
Summary of the method: (§2)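 Each compound is tested in an 11-point concentration series against 500 seeded cells/well for 48 hr. The luminescent viability signal is normalized to DMSO and blank wells, then reduced to AUC and a cell-line-centred Z-AUC.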

[6] = BET inhibitor-based combinations targeting novel dependencies in MECOM-rearranged (r) AML: HNT-34 cell line (AID 2202234); also: nearly all actives have a fitted effect of over 35% in size; also: potency is read from the fitted curve at half-maximal effect
Summary of the method: as §2

[7] = BET inhibitor-based combinations targeting novel dependencies in MECOM-rearranged (r) AML: UCSD-AML1 cell line (AID 2202235); also: nearly all actives have a fitted effect of over 40% in size; also: potency is read from the fitted curve at half-maximal effect
Summary of the method: as §2

[8] = BET inhibitor-based combinations targeting novel dependencies in MECOM-rearranged (r) AML: AML-191 cell line (AID 2202236; also: nearly all actives have a fitted effect of over 35% in size; also: potency is read from the fitted curve at half-maximal effect)
Summary of the method: as §1

[9] = BET inhibitor-based combinations targeting novel dependencies in MECOM-rearranged (r) AML: AML-194 cell line (AID 2202237; also: nearly all actives have a fitted effect of over 40% in size; also: potency is read from the fitted curve at half-maximal effect)
Summary of the method: as §1

[10] = target: Retinaldehyde dehydrogenase 3 (Homo sapiens) (UniProt P47895); assay: qHTS for Inhibitors of the Aldehyde Dehydrogenase Family (ALDH1A3) Validation screen (AID 2061312); also: % is scaled to controls: 0 for no effect and ±100 for the full control effect; nearly all actives have a fitted effect of over 45% in size
[11] = BET inhibitor-based combinations targeting novel dependencies in MECOM-rearranged (r) AML: SET-2 cell line (AID 2202231); settings: SET-2 AML cells viability, CellTiter-Glo luminescence, 48 h; viability: stronger effect = lower value, concentration not given here; also: nearly all actives have a fitted effect of over 35% in size; also: potency is read from the fitted curve at half-maximal effect;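 as to viability: plate controls were DMSO treated cells for no effect and wells without cells for full effect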
Summary of the method: as §1

[12] = target: Aldehyde dehydrogenase, mitochondrial (Homo sapiens) (UniProt P05091); assay: qHTS for Inhibitors of the Aldehyde Dehydrogenase Family (ALDH2) Validation screens (AID 2061302; active = well fitted inhibition curve with a large enough effect; title and protocol of this record describe different tests;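 also: plate controls were DMSO vehicle for no effect and maximal DPI positive control response for full effect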)

Cellular tumor antigen p53 (Homo sapiens), sequence (P04637 whole entry, looked up): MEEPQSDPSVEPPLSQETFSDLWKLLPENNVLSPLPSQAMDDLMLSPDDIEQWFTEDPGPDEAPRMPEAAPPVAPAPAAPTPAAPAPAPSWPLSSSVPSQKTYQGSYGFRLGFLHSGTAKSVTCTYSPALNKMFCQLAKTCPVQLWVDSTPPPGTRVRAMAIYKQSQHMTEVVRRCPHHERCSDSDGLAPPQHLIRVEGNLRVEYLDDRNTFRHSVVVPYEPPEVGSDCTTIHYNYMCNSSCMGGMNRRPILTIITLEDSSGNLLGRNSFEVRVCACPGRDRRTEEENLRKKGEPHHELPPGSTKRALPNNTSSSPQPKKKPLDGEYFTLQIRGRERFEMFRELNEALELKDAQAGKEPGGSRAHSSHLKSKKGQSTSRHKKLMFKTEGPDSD

SMILES | Potency [1] | activation [1] | Potency [2] | Potency [3] | Potency [4] | Potency [5] | Potency [6] | Potency [7] | Potency [8] | Potency [9] | Potency [10] | Potency [11] | viability [11] [%] | Potency [12]
COc1cc2c(Nc3ccc(Br)cc3F)ncnc2cc1OCC1CCN(C)CC1 | 21.3 µM (active) | 0.071% and -8.47% | inactive | inactive | 23.5 µM (active) | 3.32 µM (active) | 2.63 µM (active) | 14.8 µM (active) | 20.9 µM (active) | 23.5 µM (active) |  |  |  | 
CCc1cccc(CC)c1NC(=O)N1Cc2[nH]nc(NC(=O)c3ccc(N4CCN(C)CC4)cc3)c2C1 | 12.2 µM (active) | 5.63% | inactive | inactive |  | 1.32 µM (active) | 0.742 µM (active) | 14.8 µM (active) | 5.25 µM (active) | 9.34 µM (active) |  |  |  | 
CN(C[C@@H]1COCCO1)S(=O)(=O)Nc1ccc2ccc3ncc(-c4cnn(C)c4)cc3c(=O)c2c1 | 8.63 µM (active) | -1.43% | inactive | inactive |  | 0.417 µM (active) | 3.32 µM (active) | 5.9 µM (active) | 6.61 µM (active) |  | inactive |  |  | 
COc1cc(N2CCC(N(C)C)CC2)ccc1Nc1ncc(Cl)c(Nc2ccccc2P(C)(C)=O)n1 | 2.69 µM (active) | -5.31% | inactive | inactive | 7.42 µM (active) | 0.0934 µM (active) | 2.63 µM (active) | 2.63 µM (active) | 9.34 µM (active) | 7.42 µM (active) |  | 6.61 µM (active) |  | 
O=C(Nc1cc(C(F)(F)F)cc(C(F)(F)F)c1)c1cc(Cl)ccc1O | 3.01 µM (active) | 2.31% | inactive | inactive | 2.09 µM (active) | 1.86 µM (active) | 2.35 µM (active) | 1.66 µM (active) | 1.18 µM (active) |  |  | 2.35 µM (active) |  | 
COc1ccc(C2CC(c3ccccc3)=NN2c2ccc(S(N)(=O)=O)cc2)cc1 (configuration not stated) | 21.7 µM (active) | -16.2% | inactive | inactive |  |  |  | inactive | inactive | inactive | inactive |  | 112 | 
O=C(Nc1ccc([N+](=O)[O-])cc1Cl)c1cc(Cl)ccc1O | 4.26 µM (active) | 122% and -83.1% |  |  | 1.66 µM (active) | 4.17 µM (active) | 1.05 µM (active) | 1.32 µM (active) | 1.05 µM (active) | 1.48 µM (active) |  |  |  | inactive
CS(=O)c1ccc(-c2nc(-c3ccc(F)cc3)c(-c3ccncc3)[nH]2)cc1 (configuration not stated) | 49.8 µM (active) | -3.57% | inactive | inactive | inactive |  |  |  | inactive | inactive |  |  |  | 
C[C@]12CC[C@@H]3c4ccc(O)cc4CC[C@H]3[C@@H]1CC[C@@H]2OC(=O)CCC1CCCC1 | 30.9 µM (active) | 19.6% | inactive | inactive |  |  |  |  |  |  | inactive |  |  | 
CCCNC(=O)Nc1ccc(Oc2ncnc3cc(OC)c(OC)cc23)cc1Cl | 26.9 µM (active) | 17.1% | inactive | inactive | inactive |  | inactive | inactive | inactive | inactive |  |  | 92.8 | 
O=C(CCCCCCC(=O)Nc1ccc([C@H]2O[C@@H](CSc3nc(-c4ccccc4)c(-c4ccccc4)o3)C[C@@H](c3ccc(CO)cc3)O2)cc1)NO | 5.36 µM (active) | 47.5% | inactive |  |  |  | 6.05 µM (active) |  |  |  |  |  |  | 
CC(C)n1nc(-c2cc3cc(O)ccc3[nH]2)c2c(N)ncnc21 | 21.3 µM (active) | 17.6% | inactive |  | 1.86 µM (active) | 0.417 µM (active) | 0.372 µM (active) | 0.332 µM (active) | 0.934 µM (active) | 0.417 µM (active) |  | 2.09 µM (active) |  | 
Cc1nc2c(-c3cnc(N)nc3)nc(N3CCOCC3)nc2n1C(C)C | 9.66 µM (active) | 14.3% | inactive | inactive |  | 0.296 µM (active) | 0.525 µM (active) |  |  |  |  |  |  | 
CNC(=O)CN1CCC(Oc2cc3c(Nc4cccc(Cl)c4F)ncnc3cc2OC)CC1 | 13.7 µM (active) | 14.3% | inactive | inactive |  |  | 16.6 µM (active) | 20.9 µM (active) | inactive | inactive |  |  | 107 | 
Cc1cc(Nc2ncc(Cl)c(Nc3ccccc3S(=O)(=O)C(C)C)n2)c(OC(C)C)cc1C1CCNCC1 | 7.57 µM (active) | 21.6% | inactive | inactive | 9.34 µM (active) | 4.68 µM (active) | 6.61 µM (active) | 10.5 µM (active) | 16.6 µM (active) | 9.34 µM (active) |  | 23.5 µM (active) |  | 
CCCCOc1c(C(=O)c2c(F)cc(C)cc2F)cnc2n[nH]cc12 | 3.79 µM (active) | 10.1% | inactive | inactive | 2.09 µM (active) |  |  | 2.35 µM (active) | 2.63 µM (active) | 3.72 µM (active) |  |  |  | 
